Test results taken from the supplement of paper PMC6555819.

Columns and labels:
Assay in all cases: PBM binding z-score (relative to random genomic background probes); higher = stronger binding; sequences stand for … in GC…GCGATTGACAGCGTAGAATGAAGG
[1] = system: FXR:RXRa (NR concentration 270 nM, RXRa partner concentration 90 nM)
In short: (§1)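 Binding z-scores were set against random background probes. The data came from custom Agilent 4×180K protein-binding microarrays carrying double-stranded probes with 34-nt variable regions, incubated 1 h with ligand-free nuclear receptor dimers. Partner-specific antibodies detected binding, and scanned fluorescence was regression-normalized.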

[2] = system: LXRa:RXRa (NR concentration 270 nM, RXRa partner concentration 90 nM)
In short: as §1

[3] = system: LXRa homodimer (NR concentration 270 nM)
In short: as §1

[4] = system: LXRb:RXRa (NR concentration 270 nM, RXRa partner concentration 90 nM)
In short: as §1

[5] = system: LXRb homodimer (NR concentration 270 nM)
In short: as §1

[6] = system: PPARa:RXRa (NR concentration 270 nM, RXRa partner concentration 90 nM)
In short: as §1

[7] = system: PPARg:RXRa (NR concentration 180 nM, RXRa partner concentration 90 nM)
In short: as §1

[8] = system: PPARg:RXRa 270nM:90nM, anti-RXR (NR concentration 270 nM, RXRa partner concentration 90 nM)
In short: as §1

[9] = system: PPARg:RXRa 30nM:10nM, anti-RXR (NR concentration 30 nM, RXRa partner concentration 10 nM)
In short: as §1

[10] = system: PPARg:RXRa 90nM:30nM, anti-RXR (NR concentration 90 nM, RXRa partner concentration 30 nM)
In short: as §1

[11] = system: PPARg:RXRa DBDmut IVT, anti-RXR (DBD mutation: RXRa K156A/R161A, NR concentration 270 nM, RXRa partner concentration 90 nM)
In short: as §1

[12] = system: PPARg:RXRa IVT, anti-PPARg (NR concentration 270 nM, RXRa partner concentration 90 nM)
In short: as §1

[13] = system: PPARg DBDmut:RXRa IVT, anti-PPARg (DBD mutation: PPARg1 K132A/R137A, NR concentration 270 nM, RXRa partner concentration 90 nM)
In short: as §1

[14] = system: PPARg DBDmut IVT, anti-PPARg (DBD mutation: PPARg1 K132A/R137A, NR concentration 270 nM)
In short: as §1

[15] = system: PPARg homodimer (NR concentration 180 nM)
In short: as §1

[16] = system: PXR:RXRa (NR concentration 270 nM, RXRa partner concentration 90 nM)
In short: as §1

[17] = system: PXR homodimer (NR concentration 270 nM)
In short: as §1

[18] = system: RARa:RXR (NR concentration 270 nM, RXRa partner concentration 90 nM)
In short: as §1

[19] = system: RARa homodimer (NR concentration 270 nM)
In short: as §1

[20] = system: RARb:RXRa (NR concentration 270 nM, RXRa partner concentration 90 nM)
In short: as §1

Row | Sequence | PBM binding z-score [1] | PBM binding z-score [2] | PBM binding z-score [3] | PBM binding z-score [4] | PBM binding z-score [5] | PBM binding z-score [6] | PBM binding z-score [7] | PBM binding z-score [8] | PBM binding z-score [9] | PBM binding z-score [10] | PBM binding z-score [11] | PBM binding z-score [12] | PBM binding z-score [13] | PBM binding z-score [14] | PBM binding z-score [15] | PBM binding z-score [16] | PBM binding z-score [17] | PBM binding z-score [18] | PBM binding z-score [19] | PBM binding z-score [20]
1 | CCTTACGGGTCAAGGTTCTAGCACGGGTGGTACG | 5.14 | 3.35 | -0.039 | 2.64 | -0.204 | 4.86 | 4.7 | 5.18 | 2.28 | 4.24 | 1.5 | 3.25 | 0.0121 | -0.395 | 2.56 | 2.98 | -0.35 | 3.97 | 0.251 | 4.05
2 | ATCTTTAGGTAAAAGTTCAGTGAATCCCGAGGAT | 0.829 | 1.33 | 1.14 | 0.973 | 1.01 | 4.03 | 6.36 | 7.35 | 6.09 | 7.91 | 0.803 | 3.1 | 1.38 | 1.31 | 1.01 | 2.07 | 1.47 | 1.56 | 0.328 | 2.51
3 | GGAACGAGGGCGAGTTGATAGCAGAGTTTGATGG | -0.328 | -0.505 | -0.54 | -0.523 | -0.787 | -0.0875 | 0.373 | -0.24 | -0.495 | -0.42 | 0.699 | -0.0712 | -0.327 | 0.298 | 0.0249 | 0.0143 | -0.021 | 0.0866 | -0.148 | 0.356
4 | CGTCACAGTTCAACTAAGGTAACGTAAAGCACGC | 3.5 | 3.37 | 1.17 | 2.07 | 0.36 | 3.14 | 1.61 | 1.49 | 0.576 | 0.859 | 0.343 | 1.09 | 0.467 | 1.1 | 1.58 | 3.88 | 1.47 | 2.28 | 0.677 | 3.1
5 | ACTCGGAGGACAAAGGTCAGCGCTACGCCAGTGA | 4.44 | 4.2 | 1.62 | 3.51 | 0.168 | 5.24 | 8.05 | 7.77 | 7.19 | 8.33 | 0.977 | 3.82 | 0.281 | -0.509 | 4.7 | 3.99 | 0.485 | 5.21 | 1.94 | 4.73
6 | CCTTACGGGTCACTAGGTTATAGCACGACGAGCG | 4.41 | 3.03 | 0.136 | 2.64 | -0.31 | 5.02 | 6.65 | 5.97 | 3.03 | 4.94 | 4.54 | 5.69 | 1.5 | 0.896 | 2.59 | 2.84 | -0.213 | 3.7 | 0.907 | 3.7
7 | ACTAGTTGGTCAGCTGAGGTCTCACACAATTCGG | 0.132 | -0.314 | -0.301 | -0.188 | -0.19 | 0.142 | 0.384 | 0.246 | -0.202 | 0.00207 | 1.19 | 0.901 | 0.251 | 0.203 | 0.325 | 0.286 | -0.249 | 0.165 | 0.106 | 1.05
8 | GCTGCTAGGTCAGGTTGGTCAGCAAACGGGTACG | 1.13 | 0.793 | -0.389 | 0.519 | -0.114 | 1.52 | 0.5 | 0.829 | -0.344 | 0.0879 | 2.74 | 2.2 | -0.864 | -0.495 | 0.7 | 0.33 | -0.684 | 0.7 | -0.687 | 3.25
9 | ACTCGGAGGACAAAAGTCAGAGCTACGCCAGTGA | -0.293 | -0.245 | -0.424 | -0.518 | -0.302 | 0.347 | 1.41 | 2.68 | 0.796 | 2.08 | 0.176 | -0.114 | -1.08 | -0.828 | 0.0197 | -0.626 | -0.332 | -0.564 | -0.279 | 0.928
10 | CCTCGGAGGACTGAAGGTCAGAGCTGTCCGCTTT | 0.88 | 1.89 | 0.285 | 0.745 | -0.722 | 1.46 | -0.679 | 0.572 | -0.9 | -0.111 | -0.418 | -0.254 | -2.59 | -3.05 | 0.742 | 1.32 | -0.196 | 1.28 | -0.166 | 2.38
11 | CGAACTAGGTCAAGGATAGTGAATCTCCGCACGC | 3.06 | 1.9 | 0.0332 | 1.36 | -0.0688 | 4.56 | 7.74 | 6.47 | 4.24 | 6.39 | 8.31 | 8.31 | 3.8 | 1.33 | 2.41 | 0.863 | -0.425 | 1.96 | 0.921 | 3.73
12 | ATCGAAAGGTCGACGAGGTAAGTATACACCGTTT | 4.59 | 3.11 | -0.055 | 2.62 | 0.428 | 4.09 | 2.6 | 3 | 1 | 2.11 | 0.556 | 1.6 | 0.911 | 0.688 | 1.42 | 2.3 | 0.185 | 3.12 | 0.419 | 3.66
13 | CCGACTGGGGCATATGGTTACCATAAGCCAGCCC | -0.611 | -0.598 | -0.857 | -0.657 | -1.1 | 0.208 | 1.47 | 1.94 | 0.491 | 1.32 | 1.89 | 2.21 | -0.616 | -1.62 | -0.697 | -0.746 | -0.567 | -0.363 | -0.355 | 0.172
14 | TCTAGTAGATCAAAGGTTAAGAAAGCCGAAGCCT | 1.56 | 2.07 | 0.141 | 1.98 | -0.538 | 4.8 | 8.6 | 8.24 | 8.54 | 8.99 | 2.37 | 3.82 | 0.0215 | 0.532 | 1.09 | 1.86 | -0.328 | 2.97 | 0.336 | 1.72
